Measured values as given in PubChem BioAssay (NCATS).
Records with an inconclusive call do not appear. A call without a number means that no potency is given here. A number with no mark means an inactive call. Calls of active or inactive are those of the source. Calls follow the shape of the dose curve; as a rule, active = well fitted curve in the direction sought with a large enough effect; inconclusive = small, poorly fitted or top-dose-only effect, or another doubt; inactive = no such curve, though single readings can be large; an effect the other way counts as inactive or inconclusive.

Tests used:
[1] = target: Rap guanine nucleotide exchange factor 3 (Homo sapiens) (UniProt O95398); test: Confirmatory qHTS for agonist of cAMP-regulated guanine nucleotide exchange factor 3 (EPAC1) (AID 1645881); conditions: EPAC1 Rap1B BODIPY-GDP exchange fluorescence; series mostly up to 154 µM;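 also: EPAC1 catalysed release of BODIPY-GDP from Rap1B seen as fluorescence loss; nearly all actives have a fitted effect of over 75% in size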
[2] = target: Rap guanine nucleotide exchange factor 4 (Homo sapiens) (UniProt Q8WZA2); test: Confirmatory qHTS for agonist of cAMP-regulated guanine nucleotide exchange factor 4 (EPAC2) (AID 1645884); conditions: EPAC2 GEF activity, Rap1B-BODIPY-GDP fluorescence; series mostly up to 154 µM;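 also: nucleotide exchange releases bodipy-GDP from Rap1 and this lowers its fluorescence; nearly all actives have a fitted effect of over 65% in size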
[3] = target: Rap guanine nucleotide exchange factor 4 (Homo sapiens) (UniProt Q8WZA2); test: Confirmatory qHTS for antagonist of cAMP-regulated guanine nucleotide exchange factor 4 (EPAC2) (AID 1645885); conditions: EPAC2 Rap1B-BODIPY-GDP exchange fluorescence, biochemical; series mostly up to 12.7 µM; also: nearly all actives have a fitted effect of over 25% in size; also: potency is read from the fitted curve at half-maximal effect
[4] = target: Rap guanine nucleotide exchange factor 3 (Homo sapiens) (UniProt O95398); test: Counterscreen qHTS for antagonist of cAMP-regulated guanine nucleotide exchange factor 3 (EPAC1) (AID 1645888); conditions: Rap1B-BODIPY-GDP nucleotide exchange, fluorescence; series mostly up to 154 µM;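 also: fluorescence loss as bound BODIPY-GDP is released from Rap1B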
Method in brief: (§1)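 Rap1B-BODIPY-GDP 250 nM + GDP 50 uM; cpds 7-pt, final 9.74 nM–152 uM (activator mode) or from 7.32 nM upwards (inhibitor mode); RT; FI 480/540 nm at 5 and 30 min, then ± cAMP, reread.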

[5] = target: Rap guanine nucleotide exchange factor 3 (Homo sapiens) (UniProt O95398); test: Counterscreen qHTS for agonist of cAMP-regulated guanine nucleotide exchange factor 3 (EPAC1) (AID 1645889); conditions: EPAC1 Rap1B-BODIPY-GDP exchange, fluorescence; series mostly up to 154 µM; also: nearly all actives have a fitted effect of over 40% in size
Method in brief: as §1

Sequence of Rap guanine nucleotide exchange factor 4 (Homo sapiens) (Q8WZA2 whole entry, looked up): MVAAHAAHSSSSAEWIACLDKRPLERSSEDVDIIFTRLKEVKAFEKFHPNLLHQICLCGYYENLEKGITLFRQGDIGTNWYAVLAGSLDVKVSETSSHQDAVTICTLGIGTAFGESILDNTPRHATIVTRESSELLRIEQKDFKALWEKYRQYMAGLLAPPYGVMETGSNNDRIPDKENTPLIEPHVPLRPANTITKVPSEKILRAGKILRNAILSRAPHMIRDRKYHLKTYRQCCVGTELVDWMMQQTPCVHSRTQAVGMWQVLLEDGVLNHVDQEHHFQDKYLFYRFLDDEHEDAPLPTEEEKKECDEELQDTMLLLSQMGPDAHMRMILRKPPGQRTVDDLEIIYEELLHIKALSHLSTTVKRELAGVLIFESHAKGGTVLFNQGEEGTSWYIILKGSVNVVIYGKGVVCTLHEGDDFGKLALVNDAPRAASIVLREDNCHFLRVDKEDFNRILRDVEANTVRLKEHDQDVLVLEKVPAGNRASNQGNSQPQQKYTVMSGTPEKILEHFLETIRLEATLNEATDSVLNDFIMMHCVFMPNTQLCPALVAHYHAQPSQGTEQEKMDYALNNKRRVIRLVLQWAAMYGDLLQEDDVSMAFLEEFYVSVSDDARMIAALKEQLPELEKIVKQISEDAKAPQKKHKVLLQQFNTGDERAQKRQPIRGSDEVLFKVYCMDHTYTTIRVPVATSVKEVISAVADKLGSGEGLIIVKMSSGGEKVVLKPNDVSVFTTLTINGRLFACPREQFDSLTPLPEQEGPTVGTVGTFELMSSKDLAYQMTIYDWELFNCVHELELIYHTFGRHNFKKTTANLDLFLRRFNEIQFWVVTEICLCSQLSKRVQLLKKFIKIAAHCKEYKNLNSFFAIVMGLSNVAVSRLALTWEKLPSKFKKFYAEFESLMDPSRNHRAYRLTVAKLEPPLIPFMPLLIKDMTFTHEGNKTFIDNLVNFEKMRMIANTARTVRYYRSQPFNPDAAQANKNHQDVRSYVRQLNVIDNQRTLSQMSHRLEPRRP
Sequence of Rap guanine nucleotide exchange factor 3 (Homo sapiens) (O95398 whole entry, looked up): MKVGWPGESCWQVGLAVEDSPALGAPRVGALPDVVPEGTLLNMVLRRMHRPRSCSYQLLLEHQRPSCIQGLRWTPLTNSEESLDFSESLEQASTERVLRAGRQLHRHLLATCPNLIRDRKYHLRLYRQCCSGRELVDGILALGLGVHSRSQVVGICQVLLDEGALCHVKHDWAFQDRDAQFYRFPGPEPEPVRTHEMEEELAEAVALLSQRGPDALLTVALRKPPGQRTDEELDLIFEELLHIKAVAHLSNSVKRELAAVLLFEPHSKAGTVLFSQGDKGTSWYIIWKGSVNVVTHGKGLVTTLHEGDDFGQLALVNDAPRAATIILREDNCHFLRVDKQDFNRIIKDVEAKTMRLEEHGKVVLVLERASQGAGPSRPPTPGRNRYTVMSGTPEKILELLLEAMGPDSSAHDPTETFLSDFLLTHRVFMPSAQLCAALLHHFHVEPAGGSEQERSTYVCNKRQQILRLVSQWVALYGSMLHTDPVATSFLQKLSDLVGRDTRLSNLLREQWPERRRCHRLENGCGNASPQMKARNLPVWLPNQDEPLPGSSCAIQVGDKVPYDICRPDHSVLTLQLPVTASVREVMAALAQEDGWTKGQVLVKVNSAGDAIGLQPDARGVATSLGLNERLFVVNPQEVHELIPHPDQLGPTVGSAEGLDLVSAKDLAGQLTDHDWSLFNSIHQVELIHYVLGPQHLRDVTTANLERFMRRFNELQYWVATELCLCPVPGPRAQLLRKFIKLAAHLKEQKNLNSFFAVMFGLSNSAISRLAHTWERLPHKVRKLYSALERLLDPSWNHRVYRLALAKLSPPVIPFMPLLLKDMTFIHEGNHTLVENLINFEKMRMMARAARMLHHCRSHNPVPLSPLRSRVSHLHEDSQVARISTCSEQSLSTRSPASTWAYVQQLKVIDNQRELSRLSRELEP

Structure (SMILES) | Potency [1] | Potency [2] | Potency [3] | Potency [4] | activation [2] | activity change, negative = inhibition [4] | activation [5] | Potency [5] | outcome [3]
Cc1ccc(-c2nc3c(c(=O)[nH]c(=O)n3Cc3ccccc3)n2C)o1 | inactive | inactive | inactive | inactive |  |  |  |  | 
COc1ccc(NC(=O)CSc2sc3c(O)cc(=O)[nH]c3c2C#N)c(OC)c1 | inactive |  | inactive |  | 3.92% [at 17.1 µM, percent relative to cAMP agonist control] | -13.9% [at 30.8 µM] |  |  | 
O=S(=O)(Nc1nc2ccc(Cl)cc2s1)c1cccs1 | inactive |  | inactive |  | 0% [at 17.1 µM, percent relative to cAMP agonist control] | -17.1% [at 30.8 µM] |  |  | 
COc1ccccc1Cc1c(-c2ccco2)nc2c(C)cc(Br)cn12 | inactive |  | inactive |  | 7.54% [at 17.1 µM, percent relative to cAMP agonist control] | -14.6% [at 30.8 µM] | 13.2% [at 30.8 µM] |  | 
Cc1cccc(C(=O)N=c2c(C#N)cc3c(=O)n4cccc(C)c4nc3n2Cc2ccco2)c1 | inactive | inactive | inactive | inactive |  |  |  | inactive | 
CC1(Cc2ccccc2Cl)C(=O)Nc2c(Cl)cccc21 (stereo unspecified) | inactive |  | inactive |  | 10% [at 17.1 µM, percent relative to cAMP agonist control] | -23.5% [at 30.8 µM] | 5.68% [at 30.8 µM] |  | 
COc1ccc(/C=C2\Sc3ccc(C(=O)N4CCN(Cc5ccccc5)CC4)cc3N(C)C2=O)cc1OC | inactive | inactive | inactive | inactive |  |  |  | inactive | 
CCCCn1c(N)c(N(CCC(C)C)C(=O)c2ccc(COc3ccccc3)o2)c(=O)[nH]c1=O | inactive |  | inactive |  | 1.71% [at 17.1 µM, percent relative to cAMP agonist control] | 1.42% [at 30.8 µM] | 7.33% [at 30.8 µM] |  | 
COc1ccc(-c2ccc(C(=O)NCCN3CCOCC3)c3occc23)c(C)c1 | inactive | inactive | inactive | inactive |  |  |  | inactive | 
Brc1ccc(/C=N/Nc2nc3ccccc3o2)cc1 | inactive | inactive | inactive | inactive |  |  |  | inactive | 
Cc1csc2c(=O)sc(NC(=O)c3cccs3)nc12 | inactive | inactive | inactive | inactive |  |  |  | inactive | 
CSc1cccc(NC(=O)Cn2nnc(C(=O)NCCc3ccccc3)c2N)c1 | inactive | inactive |  | inactive |  |  |  | inactive | inactive [at 12.7 µM]
O=C(N/N=C/c1ccc(O)c([N+](=O)[O-])c1)C1CC1(c1ccccc1)c1ccccc1 (stereo unspecified) | inactive |  | inactive |  | 2.95% [at 17.1 µM, percent relative to cAMP agonist control] | -23.6% [at 30.8 µM] | 11.6% [at 30.8 µM] |  | 
Oc1c(C(Nc2nccs2)c2ccc(C(F)(F)F)cc2)ccc2cccnc12 (stereo unspecified) | inactive |  | inactive |  | -2.43% [at 17.1 µM, percent relative to cAMP agonist control] | -18% [at 30.8 µM] | 3.72% [at 30.8 µM] |  | 
Cc1ccn2c(=O)nc(SCC(=O)Nc3ccc4c(c3)OCO4)nc2c1 | inactive | inactive | inactive | inactive |  |  |  |  | 
COc1ccc(C(CCN(Cc2ccc(OC)c(OC)c2)C(C)=O)C(C)C)cc1 (stereo unspecified) | inactive | inactive | inactive | inactive |  |  |  | inactive | 
Fc1cccc(Cc2c(-c3ccc(Cl)cc3)nc3ccc(Cl)cn23)c1 | inactive |  | inactive |  | 7.12% [at 17.1 µM, percent relative to cAMP agonist control] | -4.02% [at 30.8 µM] | 23% [at 30.8 µM] |  | 
Cc1ccc(NC(=O)C2(C)CCN2CCc2ccccc2)cc1 (stereo unspecified) | inactive |  | inactive |  | -1.02% [at 17.1 µM, percent relative to cAMP agonist control] | 1.14% [at 30.8 µM] | 6.12% [at 30.8 µM] |  | 
COc1cccc(C(NC(C)=O)c2ccc3cccnc3c2O)c1 (stereo unspecified) | inactive | inactive | 19 µM (active) | inactive |  |  |  | inactive | 

Structure (SMILES) | Potency [1] | Potency [2] | Potency [3] | Potency [4] | activation [2] | activity change, negative = inhibition [4] | activation [5] | Potency [5] | outcome [3]
NNc1cccc(C=Cc2ccccc2)cc1=O | inactive |  | inactive |  | 0.393% [at 17.1 µM, percent relative to cAMP agonist control] | -9.39% [at 30.8 µM] | 27.5% [at 30.8 µM] |  | 
CCC(C(=O)O)N1C(=O)/C(=C/C(C)=C/c2ccccc2)SC1=S (stereo unspecified) | inactive | inactive | 75.7 µM (active) | inactive |  |  |  | inactive | 
CCOC(=O)C(NS(=O)(=O)c1ccc(C)cc1)(C(F)(F)F)P(=O)(OCC(C)C)OCC(C)C (stereo unspecified) | inactive | inactive | inactive | inactive |  |  |  | inactive | 
Oc1ccc2ccccc2c1C=Nc1ccc(Cl)cn1 | inactive | inactive | inactive | inactive |  |  |  | inactive | 
Cc1ccc(C(=O)c2no[n+]([O-])c2C(=O)c2ccc(C)cc2)cc1 | inactive | inactive | inactive | inactive |  |  |  | inactive | 
Cc1ccc(C(=O)OCC(=O)c2ccc(CC(=O)N3CCOCC3)s2)c(C)c1 | inactive | inactive | inactive | inactive |  |  |  | inactive | 
Cc1cc(Br)cc(Cl)c1OC(=O)c1ccncc1 | inactive | inactive | 37.9 µM (active) | inactive |  |  |  | inactive | 
Cc1cc2nc(-c3ccco3)c(Cc3cccc(F)c3)n2c(C)c1Br | inactive |  | inactive |  | 6.3% [at 17.1 µM, percent relative to cAMP agonist control] | -4.32% [at 30.8 µM] | 10.5% [at 30.8 µM] |  | 
O=C(O)CCn1cc(/C=C\C(=O)c2ccc(Cl)cc2)c(-c2cccc(Br)c2)n1 | inactive |  | inactive |  | 4.02% [at 17.1 µM, percent relative to cAMP agonist control] | 0.257% [at 30.8 µM] | 15.3% [at 30.8 µM] |  | 
CC(C)CC1C(=O)N(Cc2cn(Cc3ccco3)nn2)CCS(=O)(=O)N1Cc1ccc(-c2ccccc2)cc1 (stereo unspecified) | inactive | inactive | 19 µM (active) | inactive |  |  |  | inactive | 
Cc1ccc(C)c(Cn2nc(-c3cc(C)ccc3C)ccc2=O)c1 | inactive | inactive | inactive | inactive |  |  |  | inactive | 
CCOP(=O)(OCC)C(Cc1ccc(OC)c(OC)c1)N=C(c1ccccc1)c1ccccc1 (stereo unspecified) | inactive |  | inactive |  | 4.61% [at 17.1 µM, percent relative to cAMP agonist control] | -11.3% [at 30.8 µM] | 17.1% [at 30.8 µM] |  | 
COc1cc(/C=C2/NC(=O)NC2=O)cc(Br)c1OCc1ccc(C(=O)O)cc1 | inactive |  | inactive |  | -3.55% [at 17.1 µM, percent relative to cAMP agonist control] | -4.68% [at 30.8 µM] | 11.1% [at 30.8 µM] |  | 
COc1ccc(NC(=O)CSc2nc3sc4c(c3c(=O)n2-c2ccc(OC)cc2)CCN(C)C4)cc1 | inactive |  | inactive |  | -8.15% [at 17.1 µM, percent relative to cAMP agonist control] | -8.97% [at 30.8 µM] | 31.5% [at 30.8 µM] |  | 
CCc1noc(C)c1C(=O)N1CCCSC1=Nc1ccccc1Cl | inactive |  | inactive |  | 0.52% [at 17.1 µM, percent relative to cAMP agonist control] | -10.8% [at 30.8 µM] | -1.65% [at 30.8 µM] |  | 
COC(=O)c1cc(Sc2c(Cl)cccc2Cl)ccn1 | inactive | inactive | 30.1 µM (active) | inactive |  |  |  | inactive | 
Cc1ccc(NC(=O)CCC(=O)c2cccs2)nc1 | inactive |  | inactive |  | 3.39% [at 17.1 µM, percent relative to cAMP agonist control] | -8.32% [at 30.8 µM] | 21.4% [at 30.8 µM] |  | 
CC(C)(C)NC(=O)NC(=O)CN1CCN(S(=O)(=O)c2ccc3c(c2)CCCC3)CC1 | inactive |  | inactive |  | -5.51% [at 17.1 µM, percent relative to cAMP agonist control] | -44% [at 30.8 µM] | 6.75% [at 30.8 µM] |  | 
